Measured values published in PubChem BioAssay (NCI).
“And” between values parts separate entries of the source, which are not always exact repeats. Equal values may be shown once. The panel holds about 83,000 compounds, 20% with a hit somewhere; the sample as a whole holds those more often.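 Growth was measured after 48 h exposure to one concentration of compound in 96-well plates. Values under 10 count as active.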 The source made the active and inactive calls.

Tests used:
Assay in all cases: NCI-60 one-dose screen, 48 h (100 = growth as untreated, 0 = no growth, -100 = all killed)
Details in all cases: 10 µM unless noted
[1] = system: HT29 colon
[2] = system: SNB-75 CNS
[3] = system: U251 CNS
[4] = system: PC-3 prostate
[5] = system: UACC-62 melanoma
[6] = system: LOX IMVI melanoma
[7] = system: SK-MEL-28 melanoma
[8] = system: SN12C renal
[9] = system: UO-31 renal
[10] = system: ACHN renal
[11] = system: CAKI-1 renal
[12] = system: A498 renal
[13] = system: CCRF-CEM leukemia
[14] = system: MOLT-4 leukemia
[15] = system: SNB-19 CNS
[16] = system: SK-MEL-2 melanoma
[17] = system: TK-10 renal
[18] = system: SK-MEL-5 melanoma
[19] = system: EKVX NSCLC

SMILES | growth [1] | growth [2] | growth [3] | growth [4] | growth [5] | growth [6] | growth [7] | growth [8] | growth [9] | growth [10] | growth [11] | growth [12] | growth [13] | growth [14] | growth [15] | growth [16] | growth [17] | growth [18] | growth [19]
Clc1nc(-c2ccccn2)nc2sc3c(c12)CCCCCC3 | 99.3% (inactive) | 85% (inactive) | 97.2% (inactive) | 92.2% (inactive) | 96% (inactive) | 67.8% (inactive) | 89.3% (inactive) | 84.9% (inactive) | 16.4% (inactive) | -20.4% (active) | -65.2% (active) | 118% (inactive) | 72.4% (inactive) | 67.7% (inactive) | – | – | – | – | –
COc1ncc(F)c(OC)n1 | 104% (inactive) | 89.1% (inactive) | – | 92.2% (inactive) | 106% (inactive) | 102% (inactive) | 107% (inactive) | 100% (inactive) | 86.9% (inactive) | 100% (inactive) | 94.5% (inactive) | 110% (inactive) | 100% (inactive) | 94.7% (inactive) | 111% (inactive) | 109% (inactive) | 108% (inactive) | – | –
COc1cc(-c2nc3ccccc3o2)cc(CN2CCN(c3ccccc3)CC2)c1O | 93.8% (inactive) | 65.7% (inactive) | 52.6% (inactive) | 40.4% (inactive) | 34% (inactive) | 8.05% (active) | 87.2% (inactive) | 66.2% (inactive) | 43.8% (inactive) | 73.6% (inactive) | 84.9% (inactive) | 77.6% (inactive) | – | 92.5% (inactive) | – | 75% (inactive) | 117% (inactive) | 31.7% (inactive) | 71.8% (inactive)
CCN1CCN(C(=S)SCC(=O)Nc2nc3ccc(OC)cc3s2)CC1 | 102% (inactive) | 94% (inactive) | 102% (inactive) | 82.9% (inactive) | – | 91.3% (inactive) | 106% (inactive) | 97.6% (inactive) | 79% (inactive) | 110% (inactive) | 81.8% (inactive) | 105% (inactive) | – | 97.2% (inactive) | 93.1% (inactive) | – | 111% (inactive) | 94.6% (inactive) | 101% (inactive)
Cc1ccc2c(c1)c(Sc1ccc(C(=O)NO)cc1)c1n2CN(C)CC1 | 25.6% (inactive) | 17.8% (inactive) | 2.16% (active) | -3.93% (active) | -1.71% (active) | -33.1% (active) | 7.31% (active) | 9.16% (active) | 45.9% (inactive) | 26.8% (inactive) | 62.9% (inactive) | – | – | -10.5% (active) | 31% (inactive) | 7.15% (active) | – | – | –
Cc1ccc(N=c2nc3sc4c(C)ccc(C)c4n3c(N)c2C#N)cc1 | 104% (inactive) | 92.1% (inactive) | 96.1% (inactive) | 88% (inactive) | 77.9% (inactive) | 99.4% (inactive) | 105% (inactive) | 108% (inactive) | 89.6% (inactive) | 103% (inactive) | 88.4% (inactive) | 110% (inactive) | 85% (inactive) | 93.6% (inactive) | – | – | – | – | –
CC(=O)Nc1ccccc1-c1n[nH]c(=O)[nH]c1=O | 90.7% (inactive) | 90.3% (inactive) | 101% (inactive) | 99.4% (inactive) | 103% (inactive) | 97.8% (inactive) | 104% (inactive) | 104% (inactive) | 79.1% (inactive) | 95.3% (inactive) | 83% (inactive) | 87.8% (inactive) | 105% (inactive) | 109% (inactive) | – | – | – | – | –
Oc1ccccc1/C=N/Nc1nc2ccccc2s1 | 105% (inactive) | 45.6% (inactive) | 45.3% (inactive) | 34.6% (inactive) | – | 37.2% (inactive) | 83.3% (inactive) | 48.8% (inactive) | 19.7% (inactive) | 43.1% (inactive) | 7.12% (active) | – | – | 41.2% (inactive) | 51.4% (inactive) | – | 95.1% (inactive) | 48.8% (inactive) | 61.9% (inactive)
O=C1C(Cl)=C(NCCCN2CCOCC2)C(=O)c2ccccc21 | 93.7% (inactive) | 78.3% (inactive) | 98.3% (inactive) | 79.6% (inactive) | 94.8% (inactive) | 54.2% (inactive) | 104% (inactive) | 82.8% (inactive) | 61% (inactive) | 108% (inactive) | 102% (inactive) | 110% (inactive) | 90.9% (inactive) | 88.4% (inactive) | 91.5% (inactive) | 104% (inactive) | 131% (inactive) | 67.5% (inactive) | 112% (inactive)
O=C(O)C[C@H](O)C[C@H](O)/C=C/c1c(C2CC2)nc2ccccc2c1-c1ccc(F)cc1 | 107% (inactive) | 103% (inactive) | 42.8% (inactive) | 26.9% (inactive) | 19.5% (inactive) | 34.5% (inactive) | 113% (inactive) | 30.3% (inactive) | 73.3% (inactive) | 39.7% (inactive) | 26.1% (inactive) | -28.9% (active) | – | 110% (inactive) | 74.9% (inactive) | – | 111% (inactive) | 67.6% (inactive) | 93.6% (inactive)
COc1ccc(/C=N/OCC(O)CN2CCC(O)CC2)cc1OC1CCCC1 (centres undefined) | 104% (inactive) | 80% (inactive) | 103% (inactive) | 94.7% (inactive) | 103% (inactive) | 105% (inactive) | 105% (inactive) | – | 88.6% (inactive) | 104% (inactive) | 95.4% (inactive) | – | – | 106% (inactive) | 95.9% (inactive) | 105% (inactive) | 106% (inactive) | 98.8% (inactive) | –
COc1ncnc2c1ncn2C/C(Br)=C(\Br)CCl | -56.8% (active) | 46.6% (inactive) | -71.8% (active) | 46.4% (inactive) | 57.3% (inactive) | -87.2% (active) | 77.4% (inactive) | 10.8% (inactive) | -56.8% (active) | 14.9% (inactive) | 96.2% (inactive) | 94.8% (inactive) | – | 18.9% (inactive) | – | 51.6% (inactive) | 51.3% (inactive) | – | 114% (inactive)
Cc1ccc2nc(NC(=O)CSC(=S)N3CCN(Cc4ccccc4)CC3)sc2c1 | -62.7% (active) | -93.2% (active) | -46.3% (active) | -40.2% (active) | – | -41.3% (active) | -60% (active) | – | -43.4% (active) | -2.52% (active) | -20.8% (active) | -3.21% (active) | – | 6.71% (active) | -22.2% (active) | – | -36.4% (active) | -96.4% (active) | 72.5% (inactive)
C=CC[P+](c1ccccc1)(c1ccccc1)c1ccccc1 | 40% (inactive) | 63.3% (inactive) | – | 34.7% (inactive) | 42% (inactive) | 66.4% (inactive) | 71.8% (inactive) | 69.7% (inactive) | 99.7% (inactive) | 91.2% (inactive) | 90.9% (inactive) | – | 59.7% (inactive) | 62.5% (inactive) | 61.6% (inactive) | 24.6% (inactive) | 78.7% (inactive) | 33.4% (inactive) | –
OB(O)c1ccccc1 | 101% (inactive) | 101% (inactive) | 101% (inactive) | 101% (inactive) | 109% (inactive) | 101% (inactive) | 117% (inactive) | 112% (inactive) | 91.3% (inactive) | 107% (inactive) | 96.5% (inactive) | 106% (inactive) | 100% (inactive) | 96.9% (inactive) | – | 107% (inactive) | 105% (inactive) | 113% (inactive) | 108% (inactive)
COc1ccc(-c2cc(=O)oc3c4c(ccc23)OCN(Cc2ccc(F)cc2)C4)cc1 | 42.4% (inactive) | – | 59% (inactive) | 54.9% (inactive) | 61.6% (inactive) | 73% (inactive) | 83.4% (inactive) | 58.6% (inactive) | 42.7% (inactive) | 64.7% (inactive) | 51.7% (inactive) | 38.9% (inactive) | 52.4% (inactive) | 39.9% (inactive) | 72.2% (inactive) | 94.2% (inactive) | 62.4% (inactive) | 3.99% (active) | –
CC1=CCC2C3(C)CCC2(C(C)C)C1C3 (centres undefined) (tested in a mixture with another compound) | – | – | – | – | 17.4% [100 µM] (inactive) and 0.443% [100 µM] (active) | – | – | – | – | – | – | – | – | – | – | – | 17.7% [100 µM] (inactive) and -89.5% [100 µM] (active) | – | –
CC(=O)Oc1ccc2ccc(=O)oc2c1OC(C)=O | – | – | – | – | 24.4% [100 µM] (inactive) and -66.3% [100 µM] (active) | – | – | – | – | – | – | – | – | – | – | – | 62.1% [100 µM] (inactive) and 17.8% [100 µM] (inactive) | – | –
CC(=O)c1cc2c(s1)C(=O)c1scc(C(C)=O)c1C2=O | – | – | – | – | -37.8% [100 µM] (active) and -81.8% [100 µM] (active) | – | – | – | – | – | – | – | – | – | – | – | -9.55% [100 µM] (active) and -86% [100 µM] (active) | – | –
